Assay results as given in PubChem BioAssay.

Experiment: growth suppression of yeast trafficking mutant, preliminary HTS, modulators of trafficking downstream of Golgi apparatus project, 1536-format plate, OD 615 nm (AID 637)
Conditions: yeast transport mutant growth, absorbance 615 nm, 18 h; hits give high values; in the data active = inhibition above about 30%; inactive = the rest

inhibition, inactive:
O=C(O)c1[nH]nc2c1COc1ccccc1-2 2.95%
O=C(Nc1ccc(Cl)cc1C(=O)Nc1ccncc1)c1ccco1 -1.59%
CCNC(=O)CC(=O)Nc1ccccc1C(=O)O -2.67%
COCCOC(=O)c1[nH]c2c(c1C)C(=O)CC(c1ccc(N(C)C)cc1)C2 (stereo not given) -5.87%
CCOC(=O)c1ccccc1NC(=O)N1CCn2c(C)ccc2C1CC (stereo not given) -4.92%
COc1ccc2[nH]c(=O)c(CN(C(=O)c3cccnc3)c3ccccc3OC)cc2c1 -0.16%
CC(=O)Nc1ccc(S(=O)(=O)Nc2nc3n(n2)C(c2ccccc2)CC(=O)N3)cc1 (stereo not given) -0.32%
CCOC(=O)CC1=C(C(=O)OCC)C(c2ccc(C)o2)C(C#N)=C(N)O1 (stereo not given) -9.05%
COc1ccc(S(=O)(=O)N2CCOCC2)cc1C(=O)Nc1cc(C)on1 -9.83%
COC(=O)c1ccccc1NC(=O)C1CC(=O)N(c2ccccc2)C1 (stereo not given) 6.77%
Cn1c(SCC(N)=O)nnc1C1CCN(S(=O)(=O)c2ccccc2C(F)(F)F)CC1 -0.33%
C=CCc1cc(OC)ccc1OCC(O)CN1CCN(c2ccc(OC)cc2)CC1 (stereo not given) 8.57%
O=C(Nc1nnc(COc2ccc(F)cc2)s1)c1cccs1 -0.48%
CC(C)(C)n1nnnc1CN1CCC(NC(=O)NC2CCCCC2)CC1 -2.5%
C=CCn1c(Cc2cccs2)nnc1SCC(=O)Nc1ccc(OC)c(OC)c1 0%
CC(C)(C)c1cc(C(=S)N2CCN(CCO)CC2)cc(C(C)(C)C)c1O 2.42%
COc1cccc(-c2nnc3sc(-c4ccc(C)cc4)nn23)c1 -4.03%
O=C(CSc1ncn[nH]1)c1ccco1 0.33%
Cc1ccccc1C(=O)Nc1c(C(=O)N2CCCC2)cnn1-c1ccccc1 -0.63%
CCCS(=O)(=O)Nc1c(C(=O)O)[nH]c2ccccc12 -12.8%
CCOC(=O)Nc1sc(=S)n(C)c1C 0.16%
CC1(C)C(=O)Nc2ccccc2N1C(=O)COC(=O)Cn1cnc2ccccc2c1=O -5.5%
O=C(CNC(=O)c1ccccc1C(=O)O)c1ccccc1 -0.49%
Cc1ccc(F)cc1NC(=O)Cc1nn(C)c(=O)c2ccccc12 -0.16%
CCN1CCN(C(=O)c2ccc3c(=O)n(C4CCCC4)c(=S)[nH]c3c2)CC1 19.5%
O=C(NC1CCS(=O)(=O)C1)N1CCCCC1 (stereo not given) -2%
COc1ccc(NC(=O)CCCN2C(=O)C3C4C=CC(C4)C3C2=O)c(OC)c1 (stereo not given) -5.09%
COc1ccc(S(=O)(=O)N(C)c2ccc(C(=O)N3CCOCC3)cc2)cc1 1.8%
Cc1cccc(NC(=O)Cn2c(=O)n(C)c3ccccc32)c1 -2.7%
CC1(C)Cc2c(sc3ncnc(N)c23)CO1 1.48%
Cn1c(=O)c(-c2ccccc2)nn2c3ccccc3nc12 3%
COc1cccc(NC(=O)NC2(C(F)(F)F)Oc3ccccc3O2)c1 -0.16%
COc1ccc2nc3oc(C(=O)NC4CCN(Cc5ccccc5)CC4)cc3cc2c1 -14.8%
Cc1ccc(S(=O)(=O)N2CCN(C(=O)CN3C(=O)NC4(CCOc5ccccc54)C3=O)CC2)cc1 (stereo not given) -1.09%
O=S(=O)(c1cccc2nsnc12)N1CCN(c2ncccn2)CC1 3.61%
Cc1ccc(C(=O)N2CCCC(c3nc4c(nnn4Cc4ccccc4)c(=O)[nH]3)C2)cc1 (stereo not given) 7.33%
O=C(C1CCN(S(=O)(=O)Cc2ccccc2)CC1)N1CCN(c2ncccn2)CC1 -2.36%
CCOc1ncccc1C(=O)OCC(=O)Nc1ncc(C(F)(F)F)cc1Cl 7.9%
O=C(Cn1ccc2ccccc2c1=O)Nc1ccc2c(c1)OCO2 -3.17%
Cn1nnnc1SCC(=O)NCc1ccco1 -6.72%
